Bioassay records: PubChem BioAssay, Broad Institute
CD40 NFkB inh: CD40 pathway inhibition in BL2 cells. BL2 NF-kB luciferase reporter, CD40L-induced, 4 h. inhibition, % at 10 µM. hit rate 0.94% among 83,000;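 active means mean inhibition of at least 50% with a set share of replicates also reaching that level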;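 further: 0% = neutral control wells and 100% = IKK inhibitor VII at 50 µM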
Numbers without * were called inactive; [ ] = remark or other dose. Only a selection was taken, and hits are over-represented in it overall.

What do the screens show for `CC1OC(OC2C(O)CC(OC3C(O)CC(OC4CCC5(C)C(CCC6C5CCC5(C)C(C7=CC(=O)OC7)C(O)CC65O)C4)OC3C)OC2C)CC(O)C1O` (stereo not drawn)?
CD40 NFkB inh: 58*

What do the screens show for `CC(=O)C1CCC2C3CCC4CC(O)CCC4(C)C3CCC12C#N` (stereo not drawn)?
CD40 NFkB inh: 1

What do the screens show for `Cc1ccc2c(c1)Cc1c(C(=O)NN3CCCCC3)nn(-c3ccc(Cl)cc3Cl)c1-2`?
CD40 NFkB inh: 8[25 µM]

Results for CC=Cc1ccc2n(c1=O)C[C@H]1[C@H](CO)[C@@H](C(=O)N(C)C)N[C@@H]21 (mixture of isomers) ?
CD40 NFkB inh: 4

Results for O=C1CNC[C@H]2[C@H](c3ccc(Br)cc3)[C@@H](CO)N12 ?
CD40 NFkB inh: -6[25 µM]

Results for O=C(Cc1ccccn1)N1CCCCN2[C@@H](CO)[C@@H](c3ccc(-c4ccccc4F)cc3)[C@@H]2C1 ?
CD40 NFkB inh: 15[25 µM]

How did CS(=O)(=O)N1C[C@@H]2N[C@H](C1)C2c1ccccc1 (stereo partly drawn) do in these assays?
CD40 NFkB inh: -5

Results for CCN(CCCl)c1cc(CN(C)C)cc(NC(=O)c2ccc(C(=O)Nc3cc(CN(C)C)cc(N(CC)CCCl)c3)cc2)c1 ?
CD40 NFkB inh: 108*

How did O=C(Cc1cccnc1)N1CCCCN2[C@H](C1)[C@H](c1ccc(C#CC3(O)CCCC3)cc1)[C@@H]2CO do in these assays?
CD40 NFkB inh: 2[25 µM]

What do the screens show for `C[C@]12CC[C@@H](O)C[C@@H]1CC[C@@H]1[C@@H]2CC[C@]2(C)C(=O)CC[C@@H]12`?
CD40 NFkB inh: 12

Results for COC(=O)C1=C(C(=O)OC)C2OC1c1cc3ccccc3cc12 ?
CD40 NFkB inh: 103*

How did C[C@H]1CN([C@@H](C)CO)C(=O)CCCn2cc(nn2)CO[C@H]1CN(C)C(=O)Oc1cccc2ccccc12 do in these assays?
CD40 NFkB inh: -6[25 µM]

What do the screens show for `CC(=O)OCC12CC(OC(=O)CC(C)C)C(C)=CC1OC1C(O)C(OC(C)=O)C2(C)C12CO2` (stereo not drawn)?
CD40 NFkB inh: 65*

What do the screens show for `Cc1ccc(OC(=O)N(C)C[C@H]2OCc3ccccc3-c3c(n(C)c4ccccc34)C(=O)N([C@@H](C)CO)C[C@H]2C)cc1`?
CD40 NFkB inh: 12[25 µM]

Results for C[C@@H]1CN([C@@H](C)CO)C(=O)c2c(c3ccccc3n2C)-c2ccccc2CO[C@H]1CN(C)C(=O)Oc1ccccc1 ?
CD40 NFkB inh: 34

How did CC(C)C1(NC(=O)C2CC3c4cccc5[nH]cc(c45)CC3N(C)C2)OC2(O)C3CCCN3C(=O)C(Cc3ccccc3)N2C1=O (stereo not drawn) do in these assays?
CD40 NFkB inh: 1[25 µM]

What do the screens show for `N#Cc1ccc(-c2ccc([C@@H]3[C@H]4CN(C(=O)Cc5ccccc5)CCCCN4[C@H]3CO)cc2)cc1`?
CD40 NFkB inh: 2[25 µM]

What do the screens show for `CN(C)CC#Cc1ccc([C@@H]2[C@H]3CN(C(=O)Cc4ccccn4)CCCCN3[C@H]2CO)cc1`?
CD40 NFkB inh: -16[25 µM]

Results for COC(=O)[C@@H]1[C@@H](CO)[C@@H]2Cn3c(ccc(-c4ccc(F)cc4)c3=O)[C@H]1N2C(=O)c1ccccc1F ?
CD40 NFkB inh: -13[25 µM]

What do the screens show for `N#Cc1ccc(-c2ccc([C@H]3[C@@H](CO)N4CCCCN(C(=O)Cc5ccccc5)C[C@H]34)cc2)cc1`?
CD40 NFkB inh: 2[25 µM]

How did CC12CCC3C(CCC4C(=O)C(=O)CCC43C)C1CCC2=O (stereo not drawn) do in these assays?
CD40 NFkB inh: 4[25 µM]

How did C/C=C/c1ccc(C2[C@@H]3CN(C(=O)C4CC4)C[C@H]2N3)cc1 (stereo partly drawn) do in these assays?
CD40 NFkB inh: 1

Results for CC(C)NC(C)C(=O)c1ccc2ccccc2c1 (stereo not drawn) ?
CD40 NFkB inh: 9

What do the screens show for `C[C@@H]1CN([C@@H](C)CO)C(=O)c2c(c3ccccc3n2C)-c2ccccc2CO[C@@H]1CN(C)C(=O)Oc1ccccc1`?
CD40 NFkB inh: 0

Results for c1cc(-c2ccc(C3[C@H]4CNC[C@@H]3N4CC3CC3)cc2)ccn1 (stereo partly drawn) ?
CD40 NFkB inh: -5

What do the screens show for `COC(=O)C=CC(=O)NC1CCC2(O)C3Cc4ccc(O)c5c4C2(CCN3CC2CC2)C1O5` (stereo not drawn)?
CD40 NFkB inh: 5[25 µM]

What do the screens show for `Cc1ccc(OC(=O)N(C)C[C@H]2OCc3ccccc3-c3c(n(C)c4ccccc34)C(=O)N([C@H](C)CO)C[C@H]2C)cc1`?
CD40 NFkB inh: 38[25 µM]

What do the screens show for `CC1CCOC(=O)C=CC=CC(=O)OC2CC3OC4C5OC5(C)C(O)CC4(COC(=O)C1O)C2(C)C31CO1` (stereo not drawn)?
CD40 NFkB inh: 95*

What do the screens show for `Cc1ccc(OC(=O)N(C)C[C@@H]2OCc3ccccc3-c3c(n(C)c4ccccc34)C(=O)N([C@@H](C)CO)C[C@H]2C)cc1`?
CD40 NFkB inh: 55*[25 µM]

How did C[C@]12CCC3C(CC[C@H]4C[C@@H](O)CC[C@]34C)C1C[C@@H](O)[C@@H]2O (stereo partly drawn) do in these assays?
CD40 NFkB inh: 1
